# Assay results published in PubChem BioAssay AID463215 (Sanford-Burnham Center for Chemical Genomics, 2010).
# The whole screen tested about 4,600 compounds, of which about 2,900 (63%) were called active.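 How the source made its calls: active means inhibition of yeast growth at or above a set limit in either of two replicates at 10 µM; inactive means the rest.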 So high a share suggests a set chosen from earlier hits. Many of the other results were omitted from the sample, so actives are more common in it than they were.
# Experiment: TIM10 isogenic control strain growth inhibition – single concentration, luminescence, S. cerevisiae, counter-screen for tim10-1 synthetic lethality project, confirmation (AID 463215);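 further: isogenic wild-type TIM10 control yeast grown in succinate dextrose medium; this counterscreen used the strain with wild-type TIM10; 0% = yeast with DMSO and 100% = medium wells lacking yeast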
# Settings: BacTiter-Glo luminescence, 24 h, at 10 µM, active compounds read high
row,SMILES,inhibition
1,O=C1NC(=O)N(c2ccccc2)C(=O)/C1=C/c1ccc([N+](=O)[O-])s1,40% (active)
2,Cc1cc2ccccn2c1C(C[N+](=O)[O-])c1c(F)cccc1Cl (stereo not given),36.1% (active)
3,C/C(=N/O)c1ccc2ccc3ccccc3c2c1,42.5% (active)
4,Cc1ccc(-c2nc3ccccc3c(=O)n2-c2ccc(Br)cn2)cc1,46.5% (active)
5,COc1cccc(N2C(=O)NC(=O)/C(=C\c3ccc([N+](=O)[O-])s3)C2=O)c1,39.2% (active)
